Sm TGR inh: inhibitors of Schistosoma mansoni thioredoxin glutathione reductase; Q962Y6; hit rate 3% among 360,000; purified TGR, DTNB reduction, TNB absorbance 405 nm; AID 485364; Potency, µM (highest dose often 114 µM), without a hit: top-dose activity change, negative = inhibition, actives largely listed as inhibitors; also: potency is read from the fitted curve at half-maximal effect; nearly all actives have a fitted effect of over 60% in size
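Kinetic colorimetric format: TGR-catalysed, NADPH-driven DTNB reduction monitored via TNB absorbance. Enzyme dispensed at 20 nM; compound exposure 15 min at room temperature before reaction start.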
HCMV inh: inhibitors of human cytomegalovirus | HFF cells, HCMV-luciferase reporter, 72 h; active compounds read low | activity change, negative = inhibition, % at 57.5 µM | hit rate 4.5% among 410,000 | AID 1259415; in the data active = activity change below about -60%; inconclusive = no clear call, values can overlap the other calls; inactive = above about -39%
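Inhibition of viral replication was scored as loss of reporter luminescence in HFFs infected with HCMV-luciferase (MOI 1 PFU/cell) for 72 h; compounds tested at 2 doses, normalized to buffer and Salinomycin controls.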
VACV Venus inh: vaccinia inhibition (Venus reporter); Vaccinia virus Venus reporter expression, fluorescence; Potency, µM (titrated, usually from 36.5 µM), inactives show top-dose activity change, negative = inhibition, most hits filed as inhibitors; hit rate 0.46% among 330,000; calls by dose curve; tested in A549 cells; also: potency is read from the fitted curve at half-maximal effect; nearly all actives have a fitted effect of over 30% in size
HCV inh: HCV inhibition; Huh7.5.1 HCVcc-Cre infection, luciferase reporter, 44 h; Potency, µM (doses to about 41.8 µM), without a hit: at the highest dose activity change, negative = inhibition, usual class: inhibitors; hit rate 3.4% among 340,000; AID 651820; also: potency is read from the fitted curve at half-maximal effect
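Reporter virus HCVcc-Cre (~0.5 moi) infects cells exposed to compound; seeding density 1,000 cells/well with 4 h settling beforehand. Luminescence, 15 sec read, taken 44 h post-infection following a 15 min RT substrate incubation.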
Vaccinia mCherry: inhibitors of vaccinia virus infection (mCherry reporter signal); hit rate 0.63% among 310,000; Potency, µM (doses to about 36.5 µM), without a hit: at the top dose activity change, negative = inhibition, usual class: inhibitors; Vaccinia virus mCherry reporter infection, fluorescence; calls by dose curve; tested in A549 cells; also: potency is read from the fitted curve at half-maximal effect; nearly all actives have a fitted effect of over 35% in size
FMDV antiviral: blocks foot and mouth disease virus. FMDV antiviral cell-based qHTS. hit rate 1.2% among 410,000. AID 1159524. Potency, µM (titrated, usually from 57.9 µM), for the others: at the top dose activity change, negative = inhibition, hits mostly inhibitors; calls by dose curve; tested in HEK293T cells; also: read-out not given here; potency is read from the fitted curve at half-maximal effect; nearly all actives have a fitted effect of over 45% in size
* hit, by the source's call; ! = a repeat was not active; [ ] = dose if it differs, or a comment. An excerpt weighted towards active compounds, which were near 9.3% of everything screened. Unless noted, calls follow the shape of the dose curve; as a rule, active = well fitted curve in the direction sought with a large enough effect; inconclusive = small, poorly fitted or top-dose-only effect, or another doubt; inactive = no such curve, though single readings can be large; an effect the other way counts as inactive or inconclusive. % is scaled to controls: 0 for no effect and ±100 for the full control effect.

NC(=O)c1c(Br)n(C2OC(CO)C(O)C2O)c2ncnc(N)c12 (stereo unspecified) was read as HCMV inh -83.0*, VACV Venus inh inconclusive, HCV inh inconclusive, Vaccinia mCherry 11.2µM* and FMDV antiviral -21.3%.
Screening O=C(c1nnsc1S(=O)(=O)c1ccc(Cl)cc1)N1CCOCC1 returned Sm TGR inh 11.2µM*, HCMV inh 51.9, VACV Venus inh inconclusive, HCV inh inconclusive, Vaccinia mCherry inconclusive and FMDV antiviral 15.8µM*.
CN1CCc2cc3c(c4c2[C@H]1[C@H](O)c1ccccc1-4)OCO3 was read as Sm TGR inh -7.5%, HCMV inh -70.8*, VACV Venus inh 21.8%, HCV inh -3.4%[8.37 µM], Vaccinia mCherry inconclusive and FMDV antiviral -15.6%.
`CC1=NN(c2cccc(C(=O)O)c2)C(=O)/C1=C\C=C/c1ccccc1` gave Sm TGR inh 11.2µM*, HCMV inh 67.9, VACV Venus inh -1.7%, HCV inh inconclusive, Vaccinia mCherry -2.1% and FMDV antiviral 10µM*.
Screening COc1ccccc1NC(=O)Cn1c(=O)n(CCc2ccccc2)c(=O)c2c3c(sc21)CN(C(C)=O)CC3 returned Sm TGR inh 2.0%, HCMV inh -91.6*, VACV Venus inh -7.4%, Vaccinia mCherry -19.1% and FMDV antiviral inconclusive.
`Cc1ccc(-c2nc(CN3CCCCC3)cc(CN3CCCCC3)c2O)cc1` gave Sm TGR inh 20µM*, HCMV inh -35.4, VACV Venus inh 4.9%, HCV inh inconclusive, Vaccinia mCherry 3.0% and FMDV antiviral 0.0%.
`CCn1c(SCC(=O)N/N=C/C=C/c2ccco2)nc2ccccc21` gave Sm TGR inh 14.1µM*, HCMV inh 28.2, HCV inh 4.9% and FMDV antiviral -19.6%.
Screening Clc1ccc(CCNc2ncnc3nc[nH]c23)cc1 returned Sm TGR inh 8.5%, VACV Venus inh inconclusive, HCV inh 10µM*, Vaccinia mCherry inconclusive and FMDV antiviral inconclusive.
`COc1ccc(C(=O)c2sc(Nc3ccccc3)nc2N)cc1` gave Sm TGR inh -14.4%, HCMV inh -61.1*!, VACV Venus inh inconclusive, HCV inh -3.9%, Vaccinia mCherry inactive and FMDV antiviral 50.7%.
Cc1c(Cl)cccc1-n1c(SCC(=O)NCc2ccccc2Cl)nnc1-c1ccncc1 was read as Sm TGR inh 5.0%, HCMV inh -101.9*, HCV inh -12.8% and FMDV antiviral -24.6%.
For CC(C)(C)n1ncc2c(=O)n(CC(=O)NCc3ccc(F)cc3)cnc21 the results were Sm TGR inh 5.5%, HCMV inh 3.6, VACV Venus inh inconclusive, HCV inh -15.4%, Vaccinia mCherry inactive[1.46 µM] and FMDV antiviral -38.4%.
For Cc1ccc(/C=N/Nc2cccc3cccnc23)c(O)c1 the results were Sm TGR inh 31.6µM*, HCMV inh 150.2, HCV inh inconclusive and FMDV antiviral 20.0%.
For CCOC(=O)c1ccc(N2C(=O)c3n[nH]c(C)c3C2c2ccc(OC)c(OC)c2)cc1 (stereo unspecified) the results were Sm TGR inh inconclusive, HCMV inh 18.1, HCV inh 12.1% and FMDV antiviral -2.9%.
For O=C(Nc1ccc(Br)cc1Cl)c1ccc(OCC2CCCO2)cc1 (stereo unspecified) the results were HCMV inh -38.1, VACV Venus inh -21.7%, HCV inh inconclusive, Vaccinia mCherry -20.5% and FMDV antiviral 5.9%.
For CCC(/C=C1\Sc2ccc(OC)cc2N1CC)=C\c1sc2ccc(OC)cc2[n+]1CCCS(=O)(=O)[O-] the results were Sm TGR inh -3.5%, HCMV inh -20.9, HCV inh inconclusive and FMDV antiviral 17.8µM*.
Screening CCCC[C@H](CN(N=O)[C@@H](Cc1ccccc1)CN(C)N=O)N(CCc1ccccc1)N=O returned Sm TGR inh 0.0%, HCMV inh -22.6, VACV Venus inh -8.9%, HCV inh -10.1%, Vaccinia mCherry -21.9% and FMDV antiviral 18.0%.
COc1cc(C#Cc2c(-c3cncn3C)n(C)c3ccc(-c4ccc5[nH]ccc5c4)cc23)cc(OC)c1 was read as Sm TGR inh 0.1%, HCMV inh 22.9, VACV Venus inh -24.1%, HCV inh inconclusive, Vaccinia mCherry -23.7% and FMDV antiviral 18.2%.
Screening Cc1ccccc1S(=O)(=O)Cc1ccc(C(=O)NC2CCC(C)CC2)o1 (stereo unspecified) returned Sm TGR inh -15.1%, HCMV inh -5.3, VACV Venus inh -3.1%, HCV inh -28.6%, Vaccinia mCherry -13.4% and FMDV antiviral -12.7%.
Screening Cc1ccc(S(=O)(=O)NCCCC(=O)C=[N+]=[N-])cc1 returned Sm TGR inh 7.0%, HCMV inh 22.8, VACV Venus inh -4.5%, HCV inh 0.4%, Vaccinia mCherry -1.7% and FMDV antiviral 5.5%.
For CNCc1ccccc1Sc1cccc2ccccc12 the results were Sm TGR inh -5.6%, HCMV inh inconclusive, VACV Venus inh -26.5%, HCV inh inconclusive, Vaccinia mCherry -19.2% and FMDV antiviral 0.0%.
`Cc1cccc(C(=O)NCCc2nc3ccccc3n2CCC(C)C)c1` gave Sm TGR inh 2.7%, HCMV inh -21.2, VACV Venus inh 4.5%, Vaccinia mCherry 2.5% and FMDV antiviral -26.9%.
`COc1ccc(Nc2c3c(nc4ccc(NC(=O)/C=C/c5cccc(OC)c5OC)cc24)CCCC3)cc1OC` gave Sm TGR inh 0.9%, HCMV inh -97.2*, VACV Venus inh inconclusive, Vaccinia mCherry inconclusive and FMDV antiviral inconclusive.
CC(C)(C)NC(=O)CSc1ncccc1-c1nc2ccccc2[nH]1 was read as Sm TGR inh -28.1%, HCMV inh -31.6, VACV Venus inh -4.3%, HCV inh 3.7%, Vaccinia mCherry 10.6% and FMDV antiviral -5.5%.
For N#C/C(C(N)=O)=C1/CCc2ccccc2N1 the results were Sm TGR inh 5.6%, HCMV inh -28.1, VACV Venus inh -10.6%, HCV inh 1.0%, Vaccinia mCherry -27.9% and FMDV antiviral 8.0%.
COC(=O)c1ccccc1NC(=O)CSc1nnc(Cc2ccc(Cl)cc2)o1 was read as Sm TGR inh -0.6%, HCMV inh -5.7, HCV inh -6.6% and FMDV antiviral inconclusive.
For COc1ccc(OC)c(NC(=O)CSc2cn(CC(=O)N3CCOCC3)c3ccccc23)c1 the results were Sm TGR inh 4.6%, HCMV inh -12.9, VACV Venus inh -2.1%, Vaccinia mCherry -6.5% and FMDV antiviral -6.3%.
`N#Cc1cnc(SCCc2ccccc2)nc1N` gave Sm TGR inh -10.0%, HCMV inh 39.5, HCV inh 2.24µM* and FMDV antiviral 3.4%.
Screening O=c1cccccc1NCc1ccccc1 returned Sm TGR inh 35.5µM*, HCMV inh -32.9, HCV inh -0.8% and FMDV antiviral 47.4%.
